# PubChem BioAssay
# “And” between values parts separate entries of the source, which are not always exact repeats. Equal values may be shown once. Inconclusive results are not listed. The source made the active and inactive calls.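 How the source made its calls, unless noted: active means normalized viability below 100% at a tested concentration; inactive means the rest.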
# What was measured:
# [1] = compounds altering circadian rhythm period length – cell-based, LOPAC library, luminescence reporter (AID 2774; call rule not given here;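 further: values are relative to mean of DMSO wells on each plate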); conditions: circadian reporter cells, at 7 µM, actives lie on both sides
# [2] = compounds altering viability of human ES cells (AID 493140; call rule not given here;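 further: cells exposed to compounds for four days before counting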); conditions: human embryonic stem cell survival screen; stronger effect = higher value
# [3] = P. berghei load reduction in hepatocytes – cell-based, HepG2, luciferase luminescence, HepG2 viability, primary screen (AID 624349; in the data active means parasite load remaining mostly below about 12%, no sharp cut-off; inactive means mostly above about 10%;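 further: 100% = mean of DMSO negative control wells on the same plate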); conditions: P. berghei liver stage in HepG2, luciferase luminescence, concentration not given here; parasite load remaining: stronger effect = lower value; viability: measured here: HepG2 viability without parasites
# [4] = test system: Hepatitis C virus NS3 helicase; experiment: blockers of NS3h binding to ssDNA – biochemical, fluorescence polarization, LOPAC1280 library, primary screen (AID 687035; in the data active means inhibition above about 37%); conditions: Purified HCV NS3 helicase, Cy5-dT15 ssDNA binding fluorescence polarization; stronger effect = higher value; concentration not given here
# [5] = compounds altering Cy5-DNA-NS3h complex signal – biochemical, LOPAC1280, artefact control for HCV NS3 helicase inhibitor project (AID 687037; call rule not given here); conditions: Cy5-DNA-NS3h complex fluorescence interference counterscreen
# [6] = viability loss with induced miR-34 in A549 – imaging, A549 dox-inducible miR-34, nuclei and caspase counts, primary screen (AID 1347080;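 active means compounds whose cell count with miR-34 switched on is under 0.7 times the count with it off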); conditions: A549 miR-34 inducible, Hoechst nuclei count, 48 h
# [7] = blockers of cellular phospholipid synthesis – cell-based, LOPAC library, screen 4, primary screen (AID 1347384; call rule not given here); conditions: animal cells, phospholipid biosynthesis inhibition screen; at 10 µM
# [8] = MELAS cybrid and Rieske KO viability enhancers – cell-based, MELAS cybrids, Rieske KO mouse fibroblasts, CellTiter-Glo, primary screen (AID 1508586;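 active means mean z-score across replicates of 1.96 or higher in either the MELAS or the Rieske mutant cell line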;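 further: z relative to plate mean and SD of compound and empty wells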); conditions: low glucose
# [9] = galactose survival enhancers in mitochondrial complex I cybrids – cell-based, galactose medium, ATP luminescence, primary screen (AID 1645843;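 active means z-score of at least 1.8 in each of two replicates, scored against plate mean and spread of sample wells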;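 further: positive z means more ATP and so rescue of galactose-driven cybrid death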); conditions: complex I mutant cybrid cells, 72 h, stronger effect = higher value
# [10] = chitosan synthesis blockers in C. neoformans – flow cytometry, Cibacron Brilliant Red staining (AID 1347148; call rule not given here;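 further: compound exposure lasted three days at 37 degrees C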); conditions: Cryptococcus neoformans chitosan, stronger effect = lower value; at 10 µM unless noted
# [11] = target: ATP-dependent translocase ABCB1 (Homo sapiens) (UniProt P08183); experiment: P-glycoprotein substrate transport blockade – cell-based (AID 377; in the data active means fluorescence slope change above about 50%); conditions: MDR1-expressing cells, fluorescent substrate accumulation slope; stronger effect = higher value; concentration not given here
# Sequence of ATP-dependent translocase ABCB1 (Homo sapiens) (P08183 whole entry, looked up): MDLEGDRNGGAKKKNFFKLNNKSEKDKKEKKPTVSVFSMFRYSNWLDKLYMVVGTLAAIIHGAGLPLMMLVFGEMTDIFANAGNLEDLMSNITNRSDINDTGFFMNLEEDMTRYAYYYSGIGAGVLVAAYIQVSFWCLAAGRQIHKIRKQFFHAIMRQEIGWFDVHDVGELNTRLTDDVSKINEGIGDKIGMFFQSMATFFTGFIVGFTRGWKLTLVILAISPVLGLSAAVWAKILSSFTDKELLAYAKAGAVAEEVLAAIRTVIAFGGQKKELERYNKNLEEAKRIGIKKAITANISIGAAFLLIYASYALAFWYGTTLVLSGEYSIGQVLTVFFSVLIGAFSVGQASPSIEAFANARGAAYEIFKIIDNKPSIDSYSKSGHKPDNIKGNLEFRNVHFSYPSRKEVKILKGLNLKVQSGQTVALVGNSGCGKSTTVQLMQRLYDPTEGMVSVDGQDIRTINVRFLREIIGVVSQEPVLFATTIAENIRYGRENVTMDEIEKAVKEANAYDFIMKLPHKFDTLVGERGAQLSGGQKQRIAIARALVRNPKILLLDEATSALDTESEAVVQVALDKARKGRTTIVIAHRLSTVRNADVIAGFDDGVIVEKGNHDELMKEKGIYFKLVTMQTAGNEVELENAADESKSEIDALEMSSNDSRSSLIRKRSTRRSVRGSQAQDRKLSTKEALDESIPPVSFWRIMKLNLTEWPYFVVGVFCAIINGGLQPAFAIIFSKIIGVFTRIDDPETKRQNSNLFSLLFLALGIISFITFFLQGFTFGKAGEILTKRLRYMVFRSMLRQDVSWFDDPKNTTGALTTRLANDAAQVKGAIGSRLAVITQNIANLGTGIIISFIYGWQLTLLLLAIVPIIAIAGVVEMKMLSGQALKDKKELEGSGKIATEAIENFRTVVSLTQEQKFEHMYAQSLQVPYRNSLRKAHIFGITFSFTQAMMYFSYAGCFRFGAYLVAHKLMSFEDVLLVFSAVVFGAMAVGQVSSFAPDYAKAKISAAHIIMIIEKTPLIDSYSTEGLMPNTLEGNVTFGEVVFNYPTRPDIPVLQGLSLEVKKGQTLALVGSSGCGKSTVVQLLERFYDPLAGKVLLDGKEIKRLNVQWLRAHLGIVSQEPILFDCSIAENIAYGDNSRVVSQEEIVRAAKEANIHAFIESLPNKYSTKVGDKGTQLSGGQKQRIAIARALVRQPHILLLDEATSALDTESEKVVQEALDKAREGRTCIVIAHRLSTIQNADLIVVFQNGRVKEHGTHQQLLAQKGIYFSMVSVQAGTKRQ
# [12] = compounds altering HSF1 focus formation in cells – imaging, Selleck Cancer Library (AID 1347162; in the data active means plate-normalised HSF1 focus index below about 0.46); conditions: human cells, HSF1 nuclear foci imaging, at 10 µM; SSMD: measured here: HSF1 foci SSMD mean; cell count: measured here: cell number; plate-normalised HSF1 focus index: stronger effect = lower value
# [13] = drug combination growth inhibition, ovarian cancer – cell-based, oncology-focused library, rucaparib conditional, profiling panel (AID 1508598); conditions: patient-derived ovarian cancer cells, CellTiter-Glo viability, 144 h, stronger effect = lower value
# [14] = stronger effect = lower value, cell number ratio, induced over uninduced
# [15] = measured here: relative caspase fold change +Dox/-Dox
# [16] = measured here: total cells with miR-34 induction, stronger effect = lower value
# [17] = measured here: total cells without miR-34 induction
# [18] = MELAS cybrid survival, CellTiter-Glo 48 h, stronger effect = higher value
# [19] = Rieske KO mouse fibroblast survival, CellTiter-Glo 72 h
compound,measurement,setting,value
NC(N)=NCc1cccc(I)c1,period change,[1],0.01 h (inactive)
same,survival,[2],4 (inactive)
same,parasite load remaining,[3],28.4% (inactive) and 43.8% (inactive)
same,viability,[3],121% and 78.9%
same,inhibition,[4],-5% (inactive)
same,fluorescence ratio (interference),[5],0.9 (inactive)
same,fold change,[6]; [14],1.1 (inactive) and 0.739 (inactive)
same,fold change,[6]; [15],0.666 and 1.95
same,cell count,[6]; [16],8720 and 5880
same,cell count,[6]; [17],7960
same,outcome,[7],inactive
same,z-score,[8]; [18],-0.124 (inactive)
same,z-score,[8]; [19],-0.101
same,z-score,[9],-0.305 (inactive)
CCCCC/C=C\C/C=C\CCCCCCCCCC(=O)O,survival,[2],74.2 (inactive)
same,fold change,[6]; [14],0.992 (inactive) and 1.02 (inactive)
same,fold change,[6]; [15],0.988 and 0.888
same,cell count,[6]; [16],6110 and 5920
same,cell count,[6]; [17],6160 and 5820
same,fold fluorescence,[10],3.91 (inactive)
COc1ccc(-c2ccc(N)[n+](CCCC(=O)O)n2)cc1,fluorescence slope change,[11],101% (active)
same,period change,[1],0.235 h (inactive)
same,survival,[2],6.75 (inactive)
same,parasite load remaining,[3],113% (inactive) and 70.4% (inactive)
same,viability,[3],102% and 78.3%
same,inhibition,[4],-3% (inactive)
same,fluorescence ratio (interference),[5],0.9 (inactive)
same,fold change,[6]; [14],0.962 (inactive) and 0.851 (inactive)
same,fold change,[6]; [15],1.4 and 1.26
same,cell count,[6]; [16],9690 and 9480
same,cell count,[6]; [17],10100 and 11100
same,outcome,[7],inactive
same,z-score,[8]; [18],0.473 (inactive)
same,z-score,[8]; [19],0.0476
same,z-score,[9],0.685 (inactive)
COc1ccc(C2=NC(c3ccc(Cl)cc3)C(c3ccc(Cl)cc3)N2C(=O)N2CCNC(=O)C2)c(OC(C)C)c1 (configuration not stated),fold change,[6]; [14],0.914 (inactive) and 0.912 (inactive) and 0.921 (inactive)
same,fold change,[6]; [15],0.374 and 0.688 and 0.486
same,cell count,[6]; [16],2920 and 2710 and 7580
same,cell count,[6]; [17],3200 and 2970 and 8230
same,SSMD,[12],2.83
same,cell count,[12],7540
same,plate-normalised HSF1 focus index,[12],1.18 (inactive)
same,z-score,[8]; [18],0.254 (inactive) and -0.293 (inactive) and -0.371 (inactive)
same,z-score,[8]; [19],0.0375 and 0.393 and 0.654
same,viability,"[13]; at 0.000305 µM, OCI-C5x cells, with rucaparib 10 µM, 100% = cells with rucaparib alone",120% (inactive)
same,viability,"[13]; at 0.000305 µM, OCI-C5x cells, without rucaparib",129% (inactive)
same,viability,"[13]; at 0.000305 µM, OCI-P5x cells, with rucaparib 20 µM, 100% = cells with rucaparib alone",108% (inactive)
same,viability,"[13]; at 0.000305 µM, OCI-P5x cells, without rucaparib",104% (inactive)
same,viability,"[13]; at 0.00122 µM, OCI-C5x cells, with rucaparib 10 µM, 100% = cells with rucaparib alone",116% (inactive)
same,viability,"[13]; at 0.00122 µM, OCI-C5x cells, without rucaparib",136% (inactive)
same,viability,"[13]; at 0.00122 µM, OCI-P5x cells, with rucaparib 20 µM, 100% = cells with rucaparib alone",104% (inactive)
same,viability,"[13]; at 0.00122 µM, OCI-P5x cells, without rucaparib",93.6% (active)
same,viability,"[13]; at 0.00488 µM, OCI-C5x cells, with rucaparib 10 µM, 100% = cells with rucaparib alone",112% (inactive)
same,viability,"[13]; at 0.00488 µM, OCI-C5x cells, without rucaparib",124% (inactive)
same,viability,"[13]; at 0.00488 µM, OCI-P5x cells, with rucaparib 20 µM, 100% = cells with rucaparib alone",96.2% (active)
same,viability,"[13]; at 0.00488 µM, OCI-P5x cells, without rucaparib",91.7% (active)
same,viability,"[13]; at 0.0195 µM, OCI-C5x cells, with rucaparib 10 µM, 100% = cells with rucaparib alone",110% (inactive)
same,viability,"[13]; at 0.0195 µM, OCI-C5x cells, without rucaparib",128% (inactive)
same,viability,"[13]; at 0.0195 µM, OCI-P5x cells, with rucaparib 20 µM, 100% = cells with rucaparib alone",97% (active)
same,viability,"[13]; at 0.0195 µM, OCI-P5x cells, without rucaparib",93.4% (active)
same,viability,"[13]; at 0.0781 µM, OCI-C5x cells, with rucaparib 10 µM, 100% = cells with rucaparib alone",108% (inactive)
same,viability,"[13]; at 0.0781 µM, OCI-C5x cells, without rucaparib",124% (inactive)
same,viability,"[13]; at 0.0781 µM, OCI-P5x cells, with rucaparib 20 µM, 100% = cells with rucaparib alone",102% (inactive)
same,viability,"[13]; at 0.0781 µM, OCI-P5x cells, without rucaparib",95.5% (active)
same,viability,"[13]; at 0.313 µM, OCI-C5x cells, with rucaparib 10 µM, 100% = cells with rucaparib alone",113% (inactive)
same,viability,"[13]; at 0.313 µM, OCI-C5x cells, without rucaparib",115% (inactive)
same,viability,"[13]; at 0.313 µM, OCI-P5x cells, with rucaparib 20 µM, 100% = cells with rucaparib alone",97.6% (active)
same,viability,"[13]; at 0.313 µM, OCI-P5x cells, without rucaparib",86.9% (active)
same,viability,"[13]; at 1.25 µM, OCI-C5x cells, with rucaparib 10 µM, 100% = cells with rucaparib alone",103% (inactive)
same,viability,"[13]; at 1.25 µM, OCI-C5x cells, without rucaparib",111% (inactive)
same,viability,"[13]; at 1.25 µM, OCI-P5x cells, with rucaparib 20 µM, 100% = cells with rucaparib alone",91.3% (active)
same,viability,"[13]; at 1.25 µM, OCI-P5x cells, without rucaparib",89.1% (active)
same,viability,"[13]; at 5 µM, OCI-C5x cells, with rucaparib 10 µM, 100% = cells with rucaparib alone",109% (inactive)
same,viability,"[13]; at 5 µM, OCI-C5x cells, without rucaparib",104% (inactive)
same,viability,"[13]; at 5 µM, OCI-P5x cells, with rucaparib 20 µM, 100% = cells with rucaparib alone",82.1% (active)
same,viability,"[13]; at 5 µM, OCI-P5x cells, without rucaparib",90.4% (active)
CO[C@H]1C[C@@H]2CC[C@@H](C)[C@@](O)(O2)C(=O)C(=O)N2CCCC[C@H]2C(=O)O[C@H]([C@H](C)C[C@@H]2CC[C@@H](O)[C@H](OC)C2)CC(=O)[C@H](C)/C=C(\C)[C@@H](O)[C@@H](OC)C(=O)[C@H](C)C[C@H](C)/C=C/C=C/C=C/1C,parasite load remaining,[3],55.9% (inactive)
same,viability,[3],106%
same,fold change,[6]; [14],0.856 (inactive) and 0.953 (inactive)
same,fold change,[6]; [15],1.35 and 1.11
same,cell count,[6]; [16],3240 and 7080
same,cell count,[6]; [17],3790 and 7430
same,SSMD,[12],1.27
same,cell count,[12],7610
same,plate-normalised HSF1 focus index,[12],1.08 (inactive)
same,z-score,[8]; [18],-0.0487 (inactive)
same,z-score,[8]; [19],0.674
same,z-score,[9],2.58 (active)
CC/C=C\C/C=C\C/C=C\C/C=C\C/C=C\CCCCCC(=O)O,survival,[2],78 (inactive)
same,fold change,[6]; [14],0.983 (inactive) and 0.953 (inactive)
same,fold change,[6]; [15],0.972 and 0.777
same,cell count,[6]; [16],5080 and 5820
same,cell count,[6]; [17],5170 and 6110
same,fold fluorescence,[10],5.56 (inactive)
CC(=O)N[C@@H](CSC/C=C(\C)CC/C=C(\C)CCC=C(C)C)C(=O)O,survival,[2],97.2 (inactive)
same,fold change,[6]; [14],0.899 (inactive) and 1.06 (inactive)
same,fold change,[6]; [15],1.4 and 1.04
same,cell count,[6]; [16],5730 and 5900
same,cell count,[6]; [17],6380 and 5570
same,fold fluorescence,[10],5 [at 136 µM] (inactive)
CC(N)C1CCC(C(=O)Nc2ccncc2)CC1 (configuration not stated),period change,[1],0 h (inactive)
same,inhibition,[4],-1% (inactive)
same,fluorescence ratio (interference),[5],1 (inactive)
same,fold change,[6]; [14],0.953 (inactive) and 0.841 (inactive)
same,fold change,[6]; [15],1.2 and 0.911
same,cell count,[6]; [16],10100 and 7170
same,cell count,[6]; [17],10600 and 8530
same,outcome,[7],inactive
same,z-score,[8]; [18],-0.271 (inactive)
same,z-score,[8]; [19],0.184
same,z-score,[9],-0.475 (inactive)
CCCCC/C=C\C/C=C\C/C=C\CCCCC(=O)O,survival,[2],76.5 (inactive)
same,fold change,[6]; [14],0.948 (inactive) and 1.06 (inactive)
same,fold change,[6]; [15],1.2 and 0.96
same,cell count,[6]; [16],5680 and 5970
same,cell count,[6]; [17],5990 and 5660
same,fold fluorescence,[10],4.86 (inactive)
CCc1cncnc1N1CCN(Cc2nc3ccc(C(F)(F)F)cc3[nH]2)CC1,fold change,[6]; [14],0.998 (inactive) and 0.92 (inactive)
same,fold change,[6]; [15],1.49 and 0.523
same,cell count,[6]; [16],6670 and 5920
same,cell count,[6]; [17],6690 and 6430
same,SSMD,[12],2.94
same,cell count,[12],7470
same,plate-normalised HSF1 focus index,[12],1.18 (inactive)
same,outcome,[7],inactive
same,z-score,[8]; [18],0.232 (inactive)
same,z-score,[8]; [19],0.0669
same,z-score,[9],-1.37 (inactive)
CSC(=N)N,period change,[1],-0.11 h (inactive)
same,inhibition,[4],-4% (inactive)
same,fluorescence ratio (interference),[5],1 (inactive)
same,fold change,[6]; [14],1 (inactive) and 0.925 (inactive)
same,fold change,[6]; [15],1.64 and 1.46
same,cell count,[6]; [16],10600 and 5770
same,cell count,[6]; [17],10500 and 6230
same,outcome,[7],inactive
same,z-score,[9],0.095 (inactive)
